Results on 62 molecules are retold here after the antibiotic and cytotoxicity screens of Wong et al. (2023).

The structures appear in SMILES notation. Among all 39,000 compounds or so, about 3,300 (8.5%) were called active. The list comes from a sample in which actives are over-represented; it also holds similar structures and randomly drawn compounds.

This assay has as its system HepG2. As to the kind of experiment: cytotoxicity call (relative viability < 0.9). Conditions: 10 µM.
As to `COCCOC(=O)N1C(=O)[C@@]2(c3cc(C#CCNC(N)=O)ccc31)[C@H](C(=O)N1CCCCCCC1)[C@H]1C(=O)O[C@H](c3ccccc3)[C@H](c3ccccc3)N1[C@@H]2c1ccccc1OCCO`, the cytotoxicity call is “inactive”.

As for `C[C@H](CO)N1C[C@H](C)[C@@H](CN(C)Cc2cccc3c2OCCCO3)OCc2ccccc2-c2c(n(C)c3ccccc23)C1=O`, the cytotoxicity call was “inactive”.

In the case of `C[C@@H]1CCCCO[C@H](CN(C)C(=O)Nc2ccc(C(F)(F)F)cc2)[C@@H](C)CN([C@@H](C)CO)C(=O)c2cc(NS(=O)(=O)c3ccc(F)cc3)ccc2O1`, the cytotoxicity call was “inactive”.

As for `COCC#Cc1ccc2c(c1)O[C@H](CN(C)C(=O)CN(C)C)[C@H](C)CN([C@H](C)CO)S2(=O)=O`, the cytotoxicity call was “inactive”.

For the molecule `C[C@@H]1CCCCO[C@H](CN(C)C(=O)C2CCCCC2)[C@@H](C)CN([C@@H](C)CO)C(=O)c2cc(NC(=O)Nc3ccccc3)ccc2O1`, the cytotoxicity call was “active”.

Take `COc1ccc(NC(=O)Nc2cccc3c2O[C@H](CN(C)S(C)(=O)=O)[C@@H](C)CN([C@H](C)CO)C3=O)cc1`: the cytotoxicity call was “inactive”.

Consider `C[C@H]1CN([C@@H](C)CO)C(=O)Cc2cc(NC(=O)C3CCCCC3)ccc2O[C@H]1CN(C)Cc1ccc(Oc2ccccc2)cc1`, for which the cytotoxicity call was “active”.

For the molecule `C[C@@H]1CCCCO[C@H](CN(C)Cc2ccc(C(F)(F)F)cc2)[C@H](C)CN([C@@H](C)CO)C(=O)c2cc(NC(=O)Cc3ccccc3)ccc2O1`, the cytotoxicity call is “inactive”.

As to `COc1ccc(CN(C)C[C@@H]2Oc3ccc(NC(=O)CCCCCC(=O)Nc4ccccc4N)cc3CC(=O)N([C@H](C)CO)C[C@@H]2C)cc1`, the cytotoxicity call is “inactive”.

Regarding `C[C@H](CO)N1C[C@H](C)[C@H](CN(C)S(C)(=O)=O)Oc2ncc(Br)cc2C1=O`, the cytotoxicity call was “inactive”.

As for `CCCCCCCCCCCCCCCCCCCCCCCCCCCCO`, the cytotoxicity call is “inactive”.

In the case of `C[C@H]1CN([C@@H](C)CO)C(=O)c2c(c3ccccc3n2C)-c2ccccc2CO[C@@H]1CN(C)Cc1ccc(O)cc1`, the cytotoxicity call is “inactive”.

Take `COc1ccc(NC(=O)Nc2cccc3c2O[C@@H](CN(C)Cc2ccc(-c4ccccc4)cc2)[C@@H](C)CN([C@H](C)CO)C3=O)cc1`: the cytotoxicity call is “inactive”.

As to `COCC#Cc1ccc2c(c1)O[C@@H](CN(C)S(=O)(=O)c1cccc(F)c1)[C@H](C)CN([C@H](C)CO)S2(=O)=O`, the cytotoxicity call is “inactive”.

For `C[C@H]1CN([C@@H](C)CO)S(=O)(=O)c2ccc(C#Cc3ccncc3)cc2O[C@@H]1CN(C)S(=O)(=O)c1ccc(F)cc1`, the cytotoxicity call is “inactive”.

Consider `C[C@@H]1CN([C@H](C)CO)C(=O)c2cc(NC(=O)CCCCCC(=O)Nc3ccccc3N)ccc2O[C@@H]1CN(C)S(C)(=O)=O`, for which the cytotoxicity call was “inactive”.

On to `Cc1ccc(S(=O)(=O)NCCC(=O)N2CCOCCOCCOCC2)cc1`, for which the cytotoxicity call is “inactive”.

In the case of `C[C@H]1CN([C@@H](C)CO)C(=O)c2cc(NS(=O)(=O)c3ccc(F)cc3)ccc2O[C@@H]1CN(C)Cc1ccc(-c2ccccc2)cc1`, the cytotoxicity call is “active”.

On to `O=C(CS)NCCCCCCNC(=O)[C@@H]1C[C@@H]2C(=O)N[C@@H](Cc3ccccc3)C(=O)N2[C@@H]1c1ccc(O)cc1`, for which the cytotoxicity call is “inactive”.

In the case of `CC(C)C[C@@](O)(CC(=O)O)C(=O)O`, the cytotoxicity call was “inactive”.

Take `C[C@@H]1CN([C@H](C)CO)C(=O)c2cc(NC(=O)CCCN(C)C)ccc2O[C@@H](C)CCCCO[C@@H]1CN(C)Cc1ccc(C(F)(F)F)cc1`: the cytotoxicity call was “inactive”.

Turning to `C[C@@H]1CCCCO[C@H](CN(C)S(=O)(=O)c2ccc(F)cc2)[C@H](C)CN([C@@H](C)CO)C(=O)c2cc(NS(=O)(=O)c3ccc(Cl)cc3)ccc2O1`, the cytotoxicity call is “active”.

As to `C[C@H]1CCCCO[C@H](CN(C)Cc2ccc3c(c2)OCO3)[C@@H](C)CN([C@@H](C)CO)C(=O)c2cc(NC(=O)NC3CCCCC3)ccc2O1`, the cytotoxicity call is “inactive”.

Take `O=C(C[C@H]1CC[C@@H]2[C@H](COC[C@H](O)CN2C(=O)c2ccc3c(c2)OCO3)O1)NCCN1CCCCC1`: the cytotoxicity call is “inactive”.

As for `C[C@@H]1CN([C@@H](C)CO)C(=O)c2cc(NC(=O)NC3CCCCC3)ccc2O[C@H]1CN(C)Cc1ccc(C(F)(F)F)cc1`, the cytotoxicity call was “inactive”.

On to `Cc1cc(C(=O)Nc2cccc3c2O[C@@H](CN(C)Cc2ccc(C(=O)O)cc2)[C@@H](C)CN([C@H](C)CO)C3=O)n(C)n1`, for which the cytotoxicity call was “inactive”.

With `Cc1noc(C)c1NC(=O)N(C)C[C@H]1Oc2c(NS(=O)(=O)c3cn(C)cn3)cccc2C(=O)N([C@@H](C)CO)C[C@@H]1C`, the cytotoxicity call was “inactive”.

`C[C@@H]1CN([C@@H](C)CO)S(=O)(=O)c2ccc(C#C[C@@H](C)O)cc2O[C@H]1CN(C)C(=O)c1ccccc1`: the cytotoxicity call was “inactive”.

Take `Cn1nnnc1-c1ccc(N)cc1`: the cytotoxicity call was “inactive”.

On to `C[C@H]1CN([C@@H](C)CO)C(=O)c2cc(NC(=O)CCN3CCOCC3)ccc2O[C@@H]1CN(C)Cc1ccc(C(=O)O)cc1`, for which the cytotoxicity call was “inactive”.

On to `CC1=C(C)C(=O)C(CCCCCCCCCC[P+](c2ccccc2)(c2ccccc2)c2ccccc2)=CC1=O`, for which the cytotoxicity call is “active”.

`C[C@@H]1CCCCO[C@H](CN(C)Cc2ccccc2)[C@@H](C)CN([C@@H](C)CO)C(=O)c2cc(NC(=O)Nc3cccc4ccccc34)ccc2O1`: the cytotoxicity call is “active”.

Turning to `CNC[C@H]1OCCCC[C@@H](C)Oc2ccc(NS(=O)(=O)c3cn(C)cn3)cc2C(=O)N([C@@H](C)CO)C[C@H]1C`, the cytotoxicity call is “inactive”.

Consider `C[C@@H]1CN([C@@H](C)CO)C(=O)c2cc(NC(=O)Cc3ccccc3)ccc2O[C@H]1CN(C)Cc1ccc(-c2ccccc2)cc1`, for which the cytotoxicity call was “active”.

For the molecule `C[C@@H]1CN([C@@H](C)CO)C(=O)c2cc(NC(=O)Nc3ccccc3)ccc2O[C@H]1CN(C)S(=O)(=O)c1cn(C)cn1`, the cytotoxicity call was “inactive”.

Turning to `C(=N\c1cc(-c2ccccc2)nn1-c1ccccc1)/c1ccccc1`, the cytotoxicity call is “inactive”.

In the case of `C[C@@H]1CCCCO[C@H](CN(C)S(C)(=O)=O)[C@@H](C)CN([C@@H](C)CO)C(=O)c2cc(NC(=O)Nc3ccc(C(F)(F)F)cc3)ccc2O1`, the cytotoxicity call is “inactive”.

As for `C[C@H]1CCCCO[C@@H](CN(C)S(=O)(=O)c2ccc(F)cc2)[C@@H](C)CN([C@@H](C)CO)C(=O)c2cc(NC(=O)NC3CCCCC3)ccc2O1`, the cytotoxicity call was “inactive”.

Turning to `COc1ccc(NC(=O)Nc2ccc3c(c2)C(=O)N([C@H](C)CO)C[C@H](C)[C@H](CN(C)Cc2ccc(-c4ccccc4)cc2)O3)cc1`, the cytotoxicity call was “active”.

As to `C[C@@H]1CCCCO[C@@H](CN(C)CC2CCCCC2)[C@@H](C)CN([C@H](C)CO)C(=O)c2cc(NC(=O)c3ccccc3)ccc2O1`, the cytotoxicity call was “active”.

In the case of `CN1CCN(C(=O)C[C@H]2CC[C@@H]3[C@@H](COc4ccc(NC(=O)c5cccs5)cc4C(=O)N3C)O2)CC1`, the cytotoxicity call was “inactive”.

For the molecule `Cc1ccc(S(=O)(=O)N(C)C[C@H]2Oc3ccc(NC(=O)Nc4ccc(C(F)(F)F)cc4)cc3C(=O)N([C@@H](C)CO)C[C@H]2C)cc1`, the cytotoxicity call was “active”.

On to `C[C@@H]1CN([C@H](C)CO)C(=O)c2cc(NC(=O)Nc3ccc(F)cc3)ccc2O[C@@H](C)CCCCO[C@H]1CN(C)C(=O)Nc1ccccc1`, for which the cytotoxicity call is “inactive”.

In the case of `Cc1noc(C)c1NC(=O)N(C)C[C@H]1Oc2ncc(C#CCC(C)C)cc2C(=O)N([C@@H](C)CO)C[C@H]1C`, the cytotoxicity call is “inactive”.

For `C[C@H](CO)N1C[C@H](C)[C@@H](CN(C)Cc2ccc(C(=O)Nc3ccccc3N)cc2)Oc2ccc(NC(=O)Nc3ccc4c(c3)OCO4)cc2CC1=O`, the cytotoxicity call is “inactive”.

As for `C[C@@H]1CN([C@@H](C)CO)C(=O)c2cc(NC(=O)Nc3ccccc3)ccc2O[C@@H](C)CCCCO[C@@H]1CN(C)Cc1ccccc1`, the cytotoxicity call was “inactive”.

For `CN1CCN(C(=O)C[C@@H]2CC[C@H]3[C@@H](COC[C@@H](O)CN3C(=O)C3CCOCC3)O2)CC1`, the cytotoxicity call was “inactive”.

Regarding `C[C@H](CO)N1C[C@H](C)[C@H](CN(C)S(=O)(=O)c2ccc(F)cc2)Oc2cc(C#Cc3ccc(F)cc3)ccc2S1(=O)=O`, the cytotoxicity call was “inactive”.

On to `C[C@@H]1CN([C@@H](C)CO)C(=O)c2c(c3ccccc3n2C)-c2ccccc2CO[C@@H]1CN(C)C(=O)CCC(F)(F)F`, for which the cytotoxicity call was “inactive”.

In the case of `CN(C)CCN(Cc1ccc(Cl)cc1)c1ccccn1.Cl`, the cytotoxicity call was “inactive”.

On to `C[C@H](CO)N1C[C@H](C)[C@H](CN(C)C(=O)Nc2ccc(C(F)(F)F)cc2)Oc2c(NC(=O)Nc3ccc(F)cc3)cccc2C1=O`, for which the cytotoxicity call was “inactive”.

Take `CC(C)C[C@@H]1NC(=O)[C@@H]2C[C@H](C(=O)NCCCCCCN(C)C)[C@H](c3cccc(OCCO)c3)N2C1=O`: the cytotoxicity call was “inactive”.

For the molecule `O=C(C[C@H]1CC[C@H]2[C@@H](COC[C@@H](O)CN2C(=O)Nc2ccc(Cl)c(Cl)c2)O1)NCc1ccc(Cl)c(Cl)c1`, the cytotoxicity call was “active”.

With `c1ccc2c(c1)Cn1nnnc1-2`, the cytotoxicity call was “inactive”.

Regarding `COc1ccc(S(=O)(=O)Nc2ccc3c(c2)C(=O)N([C@@H](C)CO)C[C@@H](C)[C@H](CN(C)Cc2ccc(Cl)c(Cl)c2)OCCCC[C@@H](C)O3)cc1`, the cytotoxicity call is “active”.

Take `CO[C@H]1CN(C)C(=O)c2cc(NC(C)=O)ccc2OC[C@H](C)N(S(=O)(=O)c2cn(C)cn2)C[C@H]1C`: the cytotoxicity call is “inactive”.

In the case of `COc1ccc(S(=O)(=O)Nc2ccc3c(c2)C(=O)N([C@H](C)CO)C[C@H](C)[C@H](CN(C)Cc2ccc(C(=O)O)cc2)OCCCC[C@@H](C)O3)cc1`, the cytotoxicity call is “inactive”.

Consider `C[C@@H]1CN([C@H](C)CO)C(=O)c2cc(NS(=O)(=O)c3cccs3)ccc2O[C@@H](C)CCCCO[C@@H]1CN(C)C(=O)NC1CCCCC1`, for which the cytotoxicity call was “active”.

Turning to `C[C@H]1CN([C@@H](C)CO)C(=O)c2cc(NC(=O)Cn3cnnn3)ccc2O[C@H]1CN(C)Cc1ccc(C(=O)O)cc1`, the cytotoxicity call was “inactive”.

Consider `COCC(=O)Nc1ccc2c(c1)C(=O)N(C)C[C@@H](OC)[C@H](C)CN(C(=O)Nc1ccccc1F)[C@H](C)CO2`, for which the cytotoxicity call is “inactive”.

Consider `Cc1ccc(S(=O)(=O)N(C)C[C@@H]2OCCCC[C@H](C)Oc3ccc(NC(=O)c4ccccc4)cc3C(=O)N([C@H](C)CO)C[C@@H]2C)cc1`, for which the cytotoxicity call was “inactive”.

Consider `C[C@@H]1CN([C@@H](C)CO)C(=O)Cc2cc(NC(=O)Nc3ccc4c(c3)OCO4)ccc2O[C@H]1CN(C)Cc1ccc(C(=O)Nc2ccccc2N)cc1`, for which the cytotoxicity call is “inactive”.
